Measured values reported in PubChem BioAssay.
Activity calls are given as the source filed them.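 How the source made its calls, unless noted: active means fluorescence slope after compound addition differing from the mean of all screened samples at 99.7% confidence, in either direction; inactive means the rest.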

Columns and labels:
[1] = inhibitors of TNFa-induced NFkB p65 translocation, primary screen, imaging, HUVEC, MLSMR starter and 10KST1 sets (AID 438;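 active means inhibition above 20% together with a positive visual image hit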;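 further: compound added about 3h40 before a 20 min TNFalpha stimulation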;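 on inhibition: signal is the nuclear over cytoplasmic p65 intensity ratio per well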); conditions: HUVEC TNFa-induced p65 nuclear translocation; cell count: measured here: nuclei count (cytotoxicity indicator), at 2.08 µM; inhibition: at 2 µM, stronger effect = higher value, 0% TNFa-plus-vehicle, 100% no-TNFa wells
[2] = inhibitors of mutant huntingtin aggregation, primary screen, imaging, exon1htt(103Q)mCFP cells, high-content imaging (AID 483;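 active means visual image review flags a hit and inhibition of aggregation exceeds 20%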;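 further: compound exposure lasted 3 days before fixation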;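 on nuclei count: percent of the per-plate median nuclei count of sample wells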); conditions: exon1htt(103Q)mCFP cell line, aggregate imaging, at 2 µM; inhibition of aggregation: stronger effect = higher value; nuclei count: measured here: cell count, toxicity
[3] = inhibitors of E-selectin induction by TNFa, primary screen, imaging, HUVEC, immunofluorescence, MLSMR starter and 10KST1 sets (AID 487;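 active means visually confirmed hit in the image check and inhibition above 20%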;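 on inhibition: signal is fraction of cell area covered by stained E-selectin grains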;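 on nuclei count: 100% = median nuclei count of all wells on the same plate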); conditions: HUVEC TNFalpha-induced E-selectin immunofluorescence imaging, at 2 µM; inhibition: stronger effect = higher value; nuclei count: measured here: cell number, toxicity
[4] = molecular target: Voltage-gated potassium channel subunit beta-2 (Rattus norvegicus) (UniProt P62483); test: KvBeta enzyme negative modulators, primary screen, biochemical, NADPH fluorescence (AID 622;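 active means fluorescence slope higher than the sample average by over 3 SD, cut at about -0.22 in these data, passing the limit was not always enough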;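 further: slope of raw intensity against log time taken from 70 to 1610 s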); conditions: recombinant KvBeta, 4-cyanobenzaldehyde reduction, at 10 µM, stronger effect = higher value
Chain of Voltage-gated potassium channel subunit beta-2 (Rattus norvegicus) (P62483 whole entry, looked up): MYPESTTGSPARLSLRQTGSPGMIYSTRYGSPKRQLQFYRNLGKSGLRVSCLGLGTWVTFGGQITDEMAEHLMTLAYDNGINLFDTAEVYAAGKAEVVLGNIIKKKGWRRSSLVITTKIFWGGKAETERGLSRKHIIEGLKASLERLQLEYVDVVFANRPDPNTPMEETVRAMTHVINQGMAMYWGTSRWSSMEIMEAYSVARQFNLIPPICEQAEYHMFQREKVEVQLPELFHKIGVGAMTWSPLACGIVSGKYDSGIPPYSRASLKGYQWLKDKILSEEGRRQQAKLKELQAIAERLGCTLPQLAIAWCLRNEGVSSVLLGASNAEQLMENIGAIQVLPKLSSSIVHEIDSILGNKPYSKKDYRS

[5] = molecular target: Voltage-gated potassium channel subunit beta-2 (Rattus norvegicus) (UniProt P62483); test: KvBeta positive modulators, primary screen, biochemical, NADPH fluorescence (AID 623;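 active means NADPH fluorescence slope more negative than the mean of all samples by about 3 SD, 99.7% confidence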;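 further: fluorescence intensity change per second fitted from 20 to 320 s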); conditions: Recombinant KvBeta, NADPH fluorescence decrease slope, 10 min; at 10 µM; stronger effect = lower value
[6] = molecular target: Alpha-2C adrenergic receptor (Homo sapiens) (UniProt P18825); test: modulators of alpha2C/GIRK thallium flux, primary screen, cell-based, HEK293 alpha2C/GIRK1/2 (AID 624); conditions: thallium flux BTC fluorescence, at 10 µM, actives lie on both sides;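 further: slope of fluorescence ratio to pre-addition baseline per second over 15 to 24 s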
Chain of Alpha-2C adrenergic receptor (Homo sapiens) (P18825 whole entry, looked up): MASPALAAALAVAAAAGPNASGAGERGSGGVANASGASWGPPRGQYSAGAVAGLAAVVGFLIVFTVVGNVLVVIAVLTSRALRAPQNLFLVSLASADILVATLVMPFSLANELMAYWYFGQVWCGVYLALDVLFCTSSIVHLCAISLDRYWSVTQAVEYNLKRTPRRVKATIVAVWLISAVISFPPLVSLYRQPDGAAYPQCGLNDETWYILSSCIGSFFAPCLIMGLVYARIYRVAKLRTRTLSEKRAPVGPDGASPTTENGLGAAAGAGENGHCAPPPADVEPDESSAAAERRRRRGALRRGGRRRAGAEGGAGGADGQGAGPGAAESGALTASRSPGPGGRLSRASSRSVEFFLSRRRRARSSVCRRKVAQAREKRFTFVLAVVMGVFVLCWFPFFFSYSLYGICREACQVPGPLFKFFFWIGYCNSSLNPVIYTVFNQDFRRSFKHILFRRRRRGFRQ

[7] = inhibitors of Sendai virus-induced IRF3 signaling, primary screen, TLR/RLR signaling modifier project, cell-based, Sendai virus stimulus, luciferase, 10K MLSCN set (AID 602276;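 active means inhibition at or above 50% at 10 µM; inactive means inhibition below 50%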;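 further: firefly luciferase from ISG56 promoter only with Renilla not read in this screen; 0% = Sendai virus plus DMSO and 100% = medium plus DMSO without virus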); conditions: HEK293 RL24 IRF3 luciferase reporter, at 10 µM, stronger effect = higher value
[8] = inhibitors of poly I:C-induced TLR3 signaling, primary screen, cell-based, poly I:C stimulus, luciferase, 10K MLSCN set (AID 602277;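 active means inhibition of the reporter signal at or above 50%; inactive means inhibition below 50%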); conditions: HEK293-TLR3 RL24 IRF3 luciferase reporter, at 10 µM, stronger effect = higher value

| Compound | cell count [1] | inhibition [1] | inhibition of aggregation [2] | nuclei count [2] | inhibition [3] | nuclei count [3] | fluorescence slope [4] | NADPH fluorescence slope [5] | slope [6] | inhibition [7] | inhibition [8] |
| --- | --- | --- | --- | --- | --- | --- | --- | --- | --- | --- | --- |
| CCSCCNC(=O)c1cc(-n2cnnc2)ccc1Cl | 685 | 1.3% (inactive) | -2.3% (inactive) | 97.1% | 24.9% (inactive) | 89.9% | -0.633 (inactive) | -9.8e-06 (inactive) | 0.0037 (inactive) | 16.3% (inactive) | 20.3% (inactive) |
| O=C(CCN1C(=O)c2ccccc2C1=O)NCCN1CCOCC1 | 377 | -10.6% (inactive) | 10.7% (inactive) | 96.7% | -6% (inactive) | 97% | -0.452 (inactive) | 2.7e-05 (inactive) | 0.00342 (inactive) | -7.29% (inactive) | 20.7% (inactive) |
| O=C(Nc1ccc2c(c1)OCO2)c1cc2ncc(Br)cn2n1 | 588 | 6.6% (inactive) | -4.4% (inactive) | 107% | -73.8% (inactive) | 104% | -0.624 (inactive) | 1.6e-05 (inactive) | 0.00236 (inactive) | 5.44% (inactive) | 11.5% (inactive) |
| O=S(=O)(Nc1ncccn1)c1ccc(Nc2ncnc3ccccc23)cc1 | 623 | -16.4% (inactive) | -7.6% (inactive) | 89.3% | -6% (inactive) | 105% | -0.459 (inactive) | -4.3e-05 (inactive) | 0.00604 (inactive) | -24.5% (inactive) | 12.4% (inactive) |
| COc1ccccc1CNC(=O)C1CCC(CNc2c(N3CCOCC3)c(=O)c2=O)CC1 (stereo not drawn) | 739 | -14.6% (inactive) | 22.5% (inactive) | 105% | -1.3% (inactive) | 122% | -0.592 (inactive) | -3e-05 (inactive) | 0.00599 (inactive) | 1.39% (inactive) | 17.5% (inactive) |
| c1ccc(N2CCN(Cc3cn4cccnc4n3)CC2)cc1 | 683 | -18.4% (inactive) | -18.4% (inactive) | 107% | -36.1% (inactive) | 101% | -0.494 (inactive) | -4e-06 (inactive) | 0.00602 (inactive) | 8.99% (inactive) | 18.5% (inactive) |
| O=C(NC1CCCC1)C(c1cccs1)N(Cc1ccco1)C(=O)Cn1nnc(-c2cccs2)n1 (stereo not drawn) | 482 | -3.3% (inactive) | -7.1% (inactive) | 102% | 3.8% (inactive) | 101% | -0.487 (inactive) | -3.1e-05 (inactive) | 0.00489 (inactive) | 20.2% (inactive) | 23.1% (inactive) |
| Cc1ccc(S(=O)(=O)NCC(=O)N(CC(=O)NCc2ccccc2)CC2CCCO2)cc1 (stereo not drawn) | 341 | -16.5% (inactive) | 14.8% (inactive) | 107% | -31.2% (inactive) | 170% | -0.599 (inactive) | 1.2e-05 (inactive) | 0.00602 (inactive) | 12.2% (inactive) | 15.3% (inactive) |
| CCC(Sc1nc2sc(C(=O)OC)c(C)c2c(=O)n1N)C(=O)NCC1CCCO1 (stereo not drawn) | 477 | 7.5% (inactive) | -2.8% (inactive) | 117% | 12% (inactive) | 98.2% | -0.592 (inactive) | -6.1e-05 (inactive) | 0.00714 (inactive) | 7.5% (inactive) | 11.6% (inactive) |
| Cc1ccc(C)c(NC(=O)CSc2nnc(-c3ccccc3)o2)c1 | 613 | -6% (inactive) | 18.9% (inactive) | 89.2% | -45.1% (inactive) | 104% | -0.543 (inactive) | 8.3e-06 (inactive) | 0.00712 (inactive) | 10% (inactive) | 29.3% (inactive) |
| CC(=O)Oc1ccc(-c2ccc(C(=O)O)cc2)cc1 | 385 | -6.5% (inactive) | 17.9% (inactive) | 99.6% | 35.1% (inactive) | 102% | -0.315 (inactive) | -7.2e-06 (inactive) | 0.00672 (inactive) | 4.99% (inactive) | 14.8% (inactive) |
| CCN1CCCC1CNC(=O)CS(=O)(=O)Cc1nc(-c2ccccc2C)oc1C (stereo not drawn) | 834 | -0.6% (inactive) | 3.2% (inactive) | 104% | -87.9% (inactive) | 126% | -0.511 (inactive) | -3e-05 (inactive) | 0.00452 (inactive) | 5.3% (inactive) | 46.5% (inactive) |
| COC(=O)c1ccccc1NC(=O)c1ccc(-c2ccccc2F)o1 | 516 | -5.3% (inactive) | -24.1% (inactive) | 111% | -37.1% (inactive) | 103% | -0.469 (inactive) | -1.5e-06 (inactive) | 0.00728 (inactive) | 19.2% (inactive) | -29.6% (inactive) |
| CCc1nn(CC(=O)N2CCN(Cc3ccc4c(c3)OCO4)CC2)c(=O)c2cc3occc3n12 | 341 | 1.7% (inactive) | -11.1% (inactive) | 90.2% | -0.9% (inactive) | 105% | -0.353 (inactive) | -1.6e-05 (inactive) | 0.00432 (inactive) | -5.95% (inactive) | -24.9% (inactive) |
| CCOCCCNC(=O)Cn1ncc2c(=O)oc3ccccc3c21 | 651 | -13.4% (inactive) | -20.1% (inactive) | 98.5% | -32.1% (inactive) | 104% | -0.586 (inactive) | -1.8e-05 (inactive) | 0.00598 (inactive) | 5.54% (inactive) | 30.9% (inactive) |
| COc1cccc(-c2nnn(CC(=O)O)n2)c1 | 472 | -5.1% (inactive) | -19.3% (inactive) | 90.3% | -118% (inactive) | 233% | -0.468 (inactive) | 2.6e-06 (inactive) | 0.00693 (inactive) | 6.2% (inactive) | 43.8% (inactive) |
| CC(=O)Nc1ccc(S(=O)(=O)N2CCN=C2C)cc1 | 246 | 7.6% (inactive) | 14.3% (inactive) | 86.3% | -31.5% (inactive) | 83.1% | -0.62 (inactive) | -1.6e-05 (inactive) | 0.00377 (inactive) | 3.93% (inactive) | 19.7% (inactive) |
| COc1ccc(C(=O)Nc2nc(C)c(C(=O)N(C)C)s2)cc1OC | 435 | 2.8% (inactive) | 5.4% (inactive) | 102% | -16.9% (inactive) | 91.8% | -0.461 (inactive) | 2.3e-06 (inactive) | 0.00371 (inactive) | -7.68% (inactive) | -30.5% (inactive) |
| O=C(CSCc1cnn(-c2ccccc2)c1-n1cccc1)NCC1CCCO1 (stereo not drawn) | 587 | -10% (inactive) | -10.3% (inactive) | 101% | -1.9% (inactive) | 121% | -0.581 (inactive) | -4.7e-05 (inactive) | 0.00606 (inactive) | 2.57% (inactive) | 15.3% (inactive) |
| CCN(CCCNC(=O)C1CCN(S(=O)(=O)c2cccc3nonc23)CC1)Cc1ccccc1 | 297 | 16.9% (inactive) | 14.3% (inactive) | 92.7% | -72.5% (inactive) | 110% | -0.43 (inactive) | -4.9e-05 (inactive) | 0.00388 (inactive) | 13.3% (inactive) | 29.8% (inactive) |
| c1ccc(CCNc2ccc3nncn3n2)cc1 | 593 | 5.8% (inactive) | -3.1% (inactive) | 106% | -9.2% (inactive) | 121% | -0.501 (inactive) | -2.4e-05 (inactive) | 0.00573 (inactive) | 6.01% (inactive) | 12.8% (inactive) |
| COC(=O)Cc1c(C)nc2nc[nH]n2c1=O | 648 | -6% (inactive) | 2.1% (inactive) | 103% | -21.9% (inactive) | 104% | -0.313 (inactive) | -4e-05 (inactive) | 0.0059 (inactive) | 8.47% (inactive) | 13.4% (inactive) |
| COC(=O)CCC(=O)Nc1ccc(S(=O)(=O)N2CCCCCC2)cc1 | 743 | 16.7% (inactive) | -20.5% (inactive) | 97.4% | 34.8% (inactive) | 116% | -0.496 (inactive) | -5.3e-05 (inactive) | 0.00616 (inactive) | 8.32% (inactive) | 24.1% (inactive) |
| COc1ccccc1C1CC(c2ccc(C)cc2)Nc2ncnn21 (stereo not drawn) | 332 | 0.7% (inactive) | -31.6% (inactive) | 109% | -37.9% (inactive) | 119% | -0.425 (inactive) | 4.9e-05 (inactive) | 0.00745 (inactive) | -7.75% (inactive) | -0.278% (inactive) |
| CCOC(=O)N1CCN(C(=O)CN(c2ccc(C)cc2)S(=O)(=O)c2c(C)noc2C)CC1 | 565 | -28.3% (inactive) | -13% (inactive) | 103% | -36.7% (inactive) | 108% | -0.617 (inactive) | 1.1e-05 (inactive) | 0.00556 (inactive) | 18.5% (inactive) | 30.7% (inactive) |
| c1ccc(-c2cnc(CSc3ncnc4sccc34)o2)cc1 | 308 | 2.9% (inactive) | 27.8% (inactive) | 86.4% | -7.2% (inactive) | 109% | -0.272 (inactive) | -1.7e-05 (inactive) | 0.00879 (inactive) | -9.6% (inactive) | -51.1% (inactive) |
| CC1=C(C(N)=O)C(c2ccccn2)n2nc(SCc3ccccc3)nc2N1 (stereo not drawn) | 624 | 3.8% (inactive) | 3.9% (inactive) | 93% | 43.5% (inactive) | 86.4% | -0.316 (inactive) | -8.8e-05 (inactive) | 0.0057 (inactive) | -8.46% (inactive) | 0.00265% (inactive) |
| O=C1CC(N2CCN(c3ccc(Cl)c(Cl)c3)CC2)C(=O)N1 (stereo not drawn) | 361 | 0.7% (inactive) | -7.2% (inactive) | 87.1% | 25.6% (inactive) | 98.6% | -0.466 (inactive) | -4.7e-05 (inactive) | 0.00625 (inactive) | -2.47% (inactive) | 20.7% (inactive) |
